# Compound activity: PubChem, National Center for Advancing Translational Sciences (NCATS)
# G9a block: inhibitors of human histone lysine methyltransferase G9a | Q96KQ7 | G9a H3K9 monomethylation, AlphaScreen, 2 h | Potency, µM (series often up to 102 µM), usual class: inhibitors | hit rate 8.8% among 350,000 | AID 504332; further: nearly all actives have a fitted effect of over 75% in size
# Target sequence (Q96KQ7 913-1193 limits assumed): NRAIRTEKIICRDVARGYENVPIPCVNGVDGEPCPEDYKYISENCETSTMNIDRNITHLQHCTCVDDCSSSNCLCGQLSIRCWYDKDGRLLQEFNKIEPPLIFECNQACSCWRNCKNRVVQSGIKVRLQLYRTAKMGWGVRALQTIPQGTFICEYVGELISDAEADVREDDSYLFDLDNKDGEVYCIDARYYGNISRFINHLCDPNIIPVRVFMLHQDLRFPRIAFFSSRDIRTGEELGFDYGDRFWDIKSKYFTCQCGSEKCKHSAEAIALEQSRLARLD
#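 G9a (20 nM) preincubated 15 min RT with compounds, then 500 nM biotinylated H3K9 peptide and 20 uM SAM added; 2 h RT reaction. Monomethyl-H3K9 product detected by AlphaScreen with anti-H3K9me1 antibody, streptavidin donor and anti-rabbit IgG acceptor beads.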
# Sfp PPTase inh: Sfp phosphopantetheinyl transferase inhibition; Biochemical Sfp PPTase activity, qHTS; Potency, µM, usual class: inhibitors; hit rate 3.5% among 310,000; AID 1490; Q9F4F7;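 further: the enzyme is Sfp with the accession as filed and its product quenches rhodamine fluorescence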
#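 With Hepes-Na pH 7.6 buffer containing 10 mM MgCl2, Sfp (15 nM) modified BHQ-2-YbbR (12.5 uM) using rhodamine-CoA (5 uM). Two reads 30 minutes apart at 525/598 nm yielded each well's rate.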
# JMJD2A Tudor: JMJD2A Tudor domain (human) inhibition | hit rate 4.4% among 390,000 | O75164 | Potency, µM (series often up to 114 µM), usual class: inhibitors | AlphaScreen JMJD2A-Tudor / H3K4me3 peptide binding | AID 504339; further: nearly all actives have a fitted effect of over 50% in size
# BAZ2B inh: inhibitors of human BAZ2B bromodomain. Q9UIF8. Potency, µM (doses to about 114 µM), most hits filed as inhibitors. AID 504333. AlphaScreen BAZ2B-H3K14Ac peptide displacement. hit rate 4.4% among 360,000; further: nearly all actives have a fitted effect of over 60% in size
#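 Compounds, titrated to a top concentration of 110 uM, were incubated 30 min at room temperature with preformed BAZ2B/acetyl-K14 H3 peptide complex (50 nM each). Proximity signal was measured by AlphaScreen after 20 min with beads.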
# HP1b binding inh: inhibitors of HP1-beta chromodomain binding to methylated histone tails. hit rate 0.56% among 390,000. P83916. Potency, µM (series often up to 114 µM), usual class: inhibitors. AlphaScreen HP1-beta / biotin-H3K9me3 peptide binding; further: nearly all actives have a fitted effect of over 70% in size
# Target sequence (P83916 whole entry, looked up): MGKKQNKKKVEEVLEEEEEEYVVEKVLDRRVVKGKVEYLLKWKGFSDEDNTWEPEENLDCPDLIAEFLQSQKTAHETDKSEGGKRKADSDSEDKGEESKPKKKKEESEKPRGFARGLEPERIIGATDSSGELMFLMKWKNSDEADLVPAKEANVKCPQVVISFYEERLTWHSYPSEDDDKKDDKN
#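 HP1-beta protein (50 nM final) preincubated 30 min at room temperature with biotinylated H3(1-18)K9me3 peptide (50 nM) in PBS pH 7.4, 0.01% Tween-20, then compound added for 30 min. AlphaScreen streptavidin donor/nickel chelate acceptor beads (10 ug/mL final), 30 min dark, luminescence read.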
# TDP1 block: blocks human tyrosyl-DNA phosphodiesterase 1; Q9NUW8; recombinant TDP1, AlphaScreen DNA substrate cleavage; Potency, µM (doses to about 130 µM), hits mostly inhibitors; hit rate 0.28% among 350,000; AID 485290; further: nearly all actives have a fitted effect of over 40% in size
#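 Here, a 5' biotin and 3' phosphotyrosine-FITC DNA oligonucleotide reports Tdp1 activity: intact substrate bridges AlphaScreen beads, while cleavage leaves a 3' phosphate and drops signal. All incubations at room temperature.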
# Numbers stand for hits; 0 = inactive; ? = inconclusive; - = not tested or not shown; ! = not confirmed by another sample; [ ] = dose if it differs, or a comment. In the library only some 12% were active in any assay of this set; here they are far more common. The call rests on the fitted dose curve; in most records, active means well fitted curve in the direction sought with a large enough effect; inconclusive means small, poorly fitted or top-dose-only effect, or another doubt; inactive means no such curve, though single readings can be large; an effect the other way counts as inactive or inconclusive.
SMILES,G9a block,Sfp PPTase inh,JMJD2A Tudor,BAZ2B inh,HP1b binding inh,TDP1 block
Cc1ccc2nc(/C(C#N)=C\c3ccc(N4CCOCC4)o3)[nH]c2c1,10µM,0,0,?,0,0
Cc1nn(C)cc1-c1csc(N)n1,0,0,0,0,0,0
CCOC(=O)c1ccc(S(=O)(=O)NNC(=O)c2cccc(N(C)C)c2)cc1,11µM,0,0,-,0,0
Cn1cnc2cc(NC(=O)c3ccco3)ccc21,0[12.7 µM],0,0,0,0,0
C=CCN1C(=O)[C@@H]2Cc3c([nH]c4ccccc34)C(c3ccc(O)cc3)N2C1=S (stereo not given in full),44.7µM,0,?,?,0,-
CC1=C(CC(=O)O)c2cc(F)ccc2/C1=C/c1ccc(S(C)=O)cc1 (stereo not given),50µM,0,0,0,0,-
CC(C)Sc1ncc(Cl)c(C(=O)N(Cc2ccc(N(C)C)cc2)C2CCS(=O)(=O)C2)n1 (stereo not given),?,-,56.2µM,44.7µM,?,0
C/C(=N\Nc1cccc(C(=O)O)c1)c1cc2ccccc2o1,50µM,0,?,?,0,0
COC(c1ccccc1)c1nc2ccccc2[nH]c1=O (stereo not given),0[2.33 µM],0,0,0,0,-
COc1ccc(-c2cc(C(=O)NC(Cc3cc4ccccc4[nH]3)C(=O)O)c(C)o2)cc1OC (stereo not given),31.6µM,22.4µM,0,0,?,0
Cc1cccc(N2CCN(S(=O)(=O)c3c(C)[nH]c(=O)[nH]c3=O)CC2)c1C,40µM!,0,0,0,0,0
CCOc1ccc(N2C(=O)CC(NC3CCN(C(=O)c4ccc(F)cc4)CC3)C2=O)cc1 (stereo not given),12.6µM,0,0,0,0,0
CCNc1ccc(C(=O)OCC)cc1NC(=O)c1cccc(N(C)C)c1,50µM,0,?,?,0,0
CNc1sc(C(=O)c2ccccc2F)c(N)c1-c1nc2ccccc2s1,?,0,50µM,40µM,?,0
COc1ccc(N2CCN(CC(O)COc3cc(C)ccc3C)CC2)cc1 (stereo not given),8.9µM,0,0,?,0,-
CCn1c(=O)n(CC)c2cc(N3CCCCC3)c(NC(=O)Nc3ccccc3C(F)(F)F)cc21,0,-,?,?,0,0
COc1ccc(NC(=O)CCN2CCN(S(=O)(=O)c3ccc(C(C)C)cc3)CC2)cc1,0[12.7 µM],0,0,0,0,0
C=CCn1c(O)c(CN2CCOCC2)c(C)c(C#N)c1=O,50.1µM,0,0,0,0,0
O=[N+]([O-])c1ccccc1S(=O)(=O)Nc1ccc(S(=O)(=O)N2CCCC2)cc1,-,-,0,-,0,0
Cc1[nH]c2ccccc2c1/C=N/n1cnnc1,0,0,0[11.4 µM],0,0,0
CCc1cccc(NC(=O)CCc2nc3cccnc3n2Cc2ccc(OC)cc2)c1,0,-,0,0,0,0
COc1ccc(C2C(=O)N(C3CCCCC3)CC(=O)N2Cc2ccco2)cc1 (stereo not given),25.1µM,22.4µM,0,0,0,0
O=C(NNS(=O)(=O)c1ccccc1)c1cccnc1,0,0,0[11.4 µM],0,0,0
O=C(NCCS(=O)(=O)N1CCC2(CC1)OCCO2)c1ccc(F)cc1,0[0.501 µM],-,0,0,0,0
CCOc1ccc2[nH]cc(S(=O)(=O)c3ccc(Cl)cc3)c(=O)c2c1,71µM,0,0,?,0,-
SMILES,G9a block,Sfp PPTase inh,JMJD2A Tudor,BAZ2B inh,HP1b binding inh,TDP1 block
CCOc1ccc(NCc2cc3c(C(C)(C)C)nn(-c4ccccc4)c3[nH]c2=O)cc1,40µM,0,50µM,22µM,?,0
CCOC(=O)c1ccc(NC(=O)Nc2cc3c(cc2N2CCCC2)n(C)c(=O)n3C)cc1,?,-,?,0,0,0
O=C1CN(c2nc(-c3cccnc3)nc3scc(-c4ccccc4)c23)CCN1,39.8µM,0,0,0,0,0
CC1=CC(C)[C@@H]2COC(c3ccc(O)cc3)[C@H]1C2C (stereo not given in full),0[2.33 µM],0,0,0,0,-
Cc1cc(C)c(NC(=O)Cn2nnc(C(=O)NCc3ccc4c(c3)OCO4)c2N)c(C)c1,0,0,56µM,0,0,0
O=C(O)c1ccccc1Nc1cc(Cl)c2nonc2c1[N+](=O)[O-],45µM,?,0,0,0,0
CCC1CN(C(=O)N2CCC(C(=O)NCc3ccco3)CC2)c2ccccc2O1 (stereo not given),0,0,0,0,0,0
Cc1cc(C(=O)NNc2ccc(C)c(C)c2)no1,2.51µM,0,0,0,0,0
O=C(CN1CCN(c2ccccc2Cl)CC1)NC1CCCc2ccccc21 (stereo not given),8.91µM,?,1µM,20µM,?,0
O=C(CSc1nc2ccccc2n1CCc1ccccc1)NC1CCS(=O)(=O)C1 (stereo not given),2µM,?,0,0,0,0
Cn1cnc(S(=O)(=O)N2CCC(C(=O)Nc3ccc(F)cc3F)CC2)c1,0,-,0,0,0,0
COc1ccccc1Nc1nc(N)nc(CN2CC(C)CC(C)C2)n1 (stereo not given),10µM,0,0,?,0,0
COC(=O)N1C(=O)[C@](CC(C)C)(c2ccccc2)N1C(=O)OC,79µM,0,0,0,0,-
O=C(CSCc1ccccc1Br)NNC(=S)NCc1ccco1,39.8µM,0,?,0,0,0
Cc1ccc(S(=O)(=O)N2CCN(c3nc(-c4ccc(F)cc4)nc4cc(Cl)ccc34)CC2)cc1,-,-,0,-,0,0
COc1ccccc1NC(=O)COC(=O)c1oc2ccccc2c1C,-,0,0,0,0,0
O=C(COc1ccc2c(c1)OCO2)Nc1nccs1,0,0,0,0,0,0[0.0935 µM]
O=C(c1ccc(-c2cccc([N+](=O)[O-])c2)o1)N1CCN(c2ccc([N+](=O)[O-])cc2)CC1,?,-,0,0,0,0
N#CCc1nc2ccc(S(=O)(=O)N3CCOCC3)cc2s1,0,0,0,0,0,0
COc1ccc2c(c1)C(=O)[C@@H](OC(=O)NCCc1ccc(OC)c(OC)c1)[C@H](c1ccc(OC)c(Br)c1)O2,-,0,-,-,-,0
O=c1cc(O)c2ccc(O)cc2o1,0,0,0,0,0,0
CCN1CCN(C2=C(NS(=O)(=O)c3ccccc3)C(=O)c3ccccc3C2=O)CC1,0[0.0925 µM],0,0,?,0,0
Cc1ccc(C(=O)/C=C/NCc2ccc(F)cc2)cc1,0,0,0,0,0,0
COc1cc(OC)cc(C(=O)Nc2ccc(-c3nc4ccccc4o3)cc2)c1,0,8.9µM,0,0,0,0
Cc1ccc(NCC(=O)N/N=C/c2cccn2C)cc1,-,0,?,39.8µM,0,-
SMILES,G9a block,Sfp PPTase inh,JMJD2A Tudor,BAZ2B inh,HP1b binding inh,TDP1 block
CCCCCc1c2c(cc(O)c1C(=O)O)OC(=O)c1cc(C(=O)CCCC)c(OC)cc1O2,-,0,?,-,0,0
N#C/C(=C/c1ccc(O)c(O)c1)c1nc2ccccc2[nH]1,11µM,0,28µM,7.9µM,?,-
O=C(O)c1ccc(Nc2ccc3nonc3c2[N+](=O)[O-])cc1,0,0,0,0,0,-
CC(C)OC(=O)CSc1nnc(CNc2nc(-c3ccccc3)cs2)n1C,44.7µM,0,0,?,0,0
Cc1ccc(S(=O)(=O)N2[C@@H](c3ccc(Cl)c(Cl)c3)C(C(=O)O)=C[C@H]2CC2CCCC2)cc1,-,-,89µM,-,0,0
Cc1ccc(/C=N/N2C(=O)C3C(C2=O)C2C=CC3C23CC3)o1 (stereo not given),0,0,0,0,0,0
CCOCCCNC(=O)c1c[nH]c2ccc(S(=O)(=O)Nc3cccc(Cl)c3C)cc2c1=O,?,-,?,-,0,?
